Where “and” joins values, the source holds several entries; their conditions need not be identical. Identical values can stand only once. Records with an inconclusive call do not appear. Calls of active or inactive are those of the source. Rule for the calls: active = hit-call score of the fitted dose curve at least 0.9, where 1 is the maximum; inconclusive = response in the unintended direction; inactive = score below 0.9.
Experiment: TOX21_p53_BLA_p5_viability: Viability Assessment in the Tox21 HCT-116 p53 Agonism Beta-lactamase Assay, Phase 5 (AID 2283600)
From the text: TOX21_p53_BLA_p5 is a cell-based, single-readout assay that uses HCT116, a human intestinal cell line, […] in a 1536-well plate.TOX21_p53_BLA_p5_viability is an assay readout measuring cellular ATP content and detected with CellTiter-Glo Luciferase-coupled ATP quantitation.TOX21_p53_BLA_p5_viability used a type of viability reporter where loss-of-signal activity can be used to understand changes in the cell viability. Furthermore, this assay endpoint can be referred to as a secondary readout, because this assay has produced multiple assay endpoints where this one serves a viability function. To generalize the intended target to other relatable targets, this assay endpoint is annotated to the cell cycle intended target family, where the subfamily is cytotoxicity.
Thawing Method: Place 14 mL of pre-warmed thaw medium into a 15 mL of conical tub. Remove the vial of cells to be thawed from liquid nitrogen and thaw rapidly by placing at 37C in a water bath with gentle agitation for 1-2 minutes. Decontaminate the vial by wiping with 70% ethanol before opening in a biological safety cabinet. Transfer the vial contents drop-wise into 14 mL of thaw medium in a sterile 15-mL conical tub. Centrifuge cells at 900 rpm for 4 minutes and resuspend in thaw medium. Transfer contents to the T75 tissue culture flask containing Thaw Medium and place flask in a humidified 37C/5% CO2 incubator. Switch to growth medium at first passage.Propagation Method: Aspirate medium, rinse once in DPBS, add 0.25% Trypsin/EDTA and swirl to coat the cell evenly. Add an equal volume of Growth Medium to inactivate Trypsin after 2-3 minutes incubation at 37C. Centrifuge cells at 900 rpm for 4 minutes and resuspend in growth medium. Cell should be passage or fed at least twice a week.Assay Protocol: Harvest cells from culture in growth medium and resuspend in assay medium. 2.2 Dispense 4000 cells/5 uL/well into 1536-well black/clear bottom plates using a Multidrop dispenser. After the cells were incubated at 37C for 5 hours, 23 nL of compounds dissolved in DMSO were transferred to the assay plate by a PinTool resulting in a 217-fold dilution. Incubate the plates for 16 hours at 37C, 5% CO2. Add 1 uL of 6X LiveBLAzer FRET B/G (CCF4-AM) Substrate Mixture to each well using a BioRAPTR dispenser and incubate the plates at room temperature for 2 hours. Measure fluorescence intensity at 460 and 530 nm emission and 405 nm excitation by an Envision detector. Data is expressed as the ratio of 460nm/530nm emissions. Add 4 uL of Cell-titer Glo to each well using BioRAPTR and incubate the plates at room temperature for […]. For cell viability readout that measures cytotoxicity, 4 ul/well of CellTiter-Glo reagent was added into the assay plates using a Flying Reagent Dispenser. After 30 min incubation at room temperature, the luminescence intensity in the plates was measured using a ViewLux plate reader.
In the case of `CCCCC(CC)COC(=O)COc1ccc(Cl)cc1C` (stereo not given), the outcome was “inactive”. With `CCCCCC(=O)O[C@]1(C(C)=O)CC[C@H]2[C@@H]3CCC4=CC(=O)CC[C@]4(C)[C@H]3CC[C@@]21C` the outcome was “inactive”. With `C=CCOC(=O)/C=C\C(=O)OCC=C` the outcome was “inactive”. With `CCCCCCCCCCCCOCCOS(=O)(=O)O` the outcome was “inactive”. For `CC(=O)Oc1c(C)c(C)c2c(c1C)CC[C@@](C)(CCC[C@H](C)CCC[C@H](C)CCCC(C)C)O2`, the outcome was “inactive”. In the case of `CCc1cccc(O)c1`, the outcome was “inactive”. With `O=C(OCc1ccccc1)c1ccccc1O` the outcome was “inactive”. For `Cc1cc(O)c2c(c1)C(=O)c1cc(O)cc(O)c1C2=O`, the outcome was “inactive”. With `O=C(O)c1cccc(Cl)n1` the outcome was “inactive”. In the case of `[Cu+]`, the outcome was “inactive”. For `c1ccc2scnc2c1`, the outcome was “inactive”. For `CN(C)CCCNCCCN(C)C`, the outcome was “inactive”. For `COc1ccccc1NC(=O)CC(C)=O`, the outcome was “inactive”. With `CC(C)Cc1ccccc1` the outcome was “inactive”. With `Cc1ccncc1` the outcome was “inactive”. For `CCOC(=O)C=Cc1ccccc1`, the outcome was “inactive”. With `CC1=CC(=O)[C@H]2C[C@@H]1C2(C)C` the outcome was “inactive”. With `CCCCC1CCCCC(=O)O1` (stereo not given) the outcome was “inactive”. For `N=C1N=C(N)c2ccccc21`, the outcome was “inactive”. In the case of `COc1ccc2[nH]cc(CCNC(C)=O)c2c1`, the outcome was “inactive”. In the case of `COc1ccc(OC)cc1`, the outcome was “inactive”. For `CCC(C)(C)C1CCC(=O)CC1`, the outcome was “inactive”. With `CC(=O)c1ccc2ccccc2c1` the outcome was “inactive”. In the case of `O=C(c1ccc(OCCN2CCCCC2)cc1)c1c(-c2ccc(O)cc2)sc2cc(O)ccc12`, the AC50 was 77.6 µM (active) and 87.9 µM (active) and 41.9 µM (active). For `C=CCCCCCCCCC(=O)OCC`, the outcome was “inactive”. In the case of `C[C@H](CCC(=O)O)[C@H]1CC[C@H]2[C@@H]3CC[C@@H]4C[C@H](O)CC[C@]4(C)[C@H]3CC[C@]12C`, the AC50 was 16.3 µM (active). For `C=COCC1CCC(COC=C)CC1` (stereo not given), the outcome was “inactive”. With `CN1CCc2cccc3c2[C@H]1Cc1ccc(O)c(O)c1-3` the outcome was “inactive”. With `OC[C@@H](O)[C@H](O)[C@@H](O)[C@@H](O)CO` the outcome was “inactive”. For `NC(=O)c1cccnc1`, the outcome was “inactive”. With `FC(F)(F)c1ccc(Cl)c(Cl)c1` the outcome was “inactive”. For `CC(=O)Nc1cc(S(=O)(=O)O)cc2cc(S(=O)(=O)O)c(N=Nc3ccccc3)c(O)c12`, the outcome was “inactive”. For `NCCN1CCNCC1`, the outcome was “inactive”. For `CCCCCCCCCCCCCCCCCC(=O)OCCCCCCCCCCCCCC(C)C`, the outcome was “inactive”. For `CCC(C)COC(=O)CC(C)C` (stereo not given), the outcome was “inactive”. With `CN(C)c1ccc(C=O)cc1` the outcome was “inactive”. With `CC(C)(C)C1CCC(O)CC1` (stereo not given) the outcome was “inactive”. In the case of `OCCCO`, the outcome was “inactive”. In the case of `NC(=O)c1cnccn1`, the outcome was “inactive”. For `NC(N)=S`, the outcome was “inactive”.

— PubChem BioAssay (EPA / NIEHS)
